Bioassay records (PubChem)
mcGAS MS inh – inhibitors of Mus musculus cyclic GMP-AMP synthase, initial high-throughput assay, cell-free, RapidFire MS | AID 1259397, 2018 | inhibition, % at 12.5 µM | recombinant mouse cGAS, cGAMP by RapidFire MS | 0.18% of 130,000 active;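 active = inhibition of cGAS enzyme activity at or above 60%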;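 also: enzyme stimulated by 45 bp dsDNA with ATP and GTP substrates; cGAMP share of summed cGAMP plus half ATP and half GTP signals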
Target sequence (Q8C6L5 whole entry, looked up): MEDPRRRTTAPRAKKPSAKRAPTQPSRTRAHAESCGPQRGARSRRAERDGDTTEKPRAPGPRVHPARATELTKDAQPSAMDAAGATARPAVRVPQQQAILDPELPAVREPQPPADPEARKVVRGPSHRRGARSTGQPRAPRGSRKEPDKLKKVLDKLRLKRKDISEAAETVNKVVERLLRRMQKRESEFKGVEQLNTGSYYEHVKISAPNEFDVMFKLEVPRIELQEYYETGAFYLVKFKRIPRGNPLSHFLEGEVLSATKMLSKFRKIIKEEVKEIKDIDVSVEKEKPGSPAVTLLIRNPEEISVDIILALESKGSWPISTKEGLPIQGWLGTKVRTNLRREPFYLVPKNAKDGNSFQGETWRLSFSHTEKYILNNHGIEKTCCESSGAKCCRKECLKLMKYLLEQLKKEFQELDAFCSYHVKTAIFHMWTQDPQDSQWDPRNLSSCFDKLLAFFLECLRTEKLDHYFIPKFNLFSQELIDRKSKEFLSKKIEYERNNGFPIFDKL
The depositor's hits bear a star; ! = repeats disagree. The entries come from a sample that favours hits as a whole.

SMILES	mcGAS MS inh
CN(CC(=O)Nc1ccc(N2CCOCC2)cc1)C(=O)COc1ccccc1C#N	69*
CC1=NN(c2ccc(Cl)cc2)C(=O)C12Cc1ccccc1N1CCCCC12 (stereo not drawn)	-5
CC(C(=O)Nc1ccc(C(C)(C)C)cc1)N(C)CC(=O)NCc1ccco1 (stereo not drawn)	-17
Clc1ccc(Oc2ccnc3cc(Cl)ccc23)cc1	-4
CCn1ccnc1CN1CCCC(CNC(=O)C2(N)CCCC2)C1 (stereo not drawn)	-31
CCCc1noc(C(C)N2CCCN(C(=O)c3ccccc3Cl)CC2)n1 (stereo not drawn)	76*
O=C1CC(C(F)(F)F)N(C(=O)COC(=O)c2cccc(OCC3CCCO3)c2)c2ccccc2N1 (stereo not drawn)	94*
CC1CCCCN1C(=O)CCC1(Cc2ccc(Cl)cc2)CCC(=O)N1 (stereo not drawn)	-5
O=C(C[n+]1ccc(NC(=O)c2ccccc2)c2ccccc21)c1ccccc1	64*
C(=C\c1ccccc1)/CN(Cc1ccco1)C1CCCC1	-19
c1ccc(-c2ccc(CN3CCCC3)cn2)c(CN2CCOCC2)c1	-18
OC[C@H]1CCN(c2nccc3occc23)C[C@H]1O	7
O=C(O)c1cc(O)c2c(O)c3c(O[C@H]4O[C@H](CO)[C@@H](O)[C@H](O)[C@H]4O)cccc3c(-c3c4cc(C(=O)O)cc(O)c4c(O)c4c(O[C@H]5O[C@H](CO)[C@@H](O)[C@H](O)[C@H]5O)cccc34)c2c1	82*!
Cc1cccc(-n2c(C)nnc2S(=O)(=O)CC(=O)NCC2CC2)c1	-3
COc1ccc(CNc2ncn[nH]2)cc1OC	-2
Cc1cc(O)ccc1C(=O)O	-1
Cc1cc(O)cc(O)c1C(=O)O	46
O=C1C2C3C=CC(C3)C2C(=O)N1c1ccccc1 (stereo not drawn)	-4
Cn1cc(Br)cc1C(=O)NNS(=O)(=O)c1cccc(F)c1	8
CC1CCC2(CC1)NC(=O)N(NC(=O)CN(C)Cc1ccccc1)C2=O (stereo not drawn)	-4
O=S(=O)(c1ccc(N2CCCC2c2cccs2)nc1)N1CCOCC1 (stereo not drawn)	-7
CCc1nc(N)sc1C(=O)NCc1ccc2c(c1)n(C)c(=O)n2C	-19
OCc1cn(C2CCN(Cc3ccc(-c4ccn[nH]4)o3)CC2)nn1	6
Cc1[nH]n(-c2nc3ccccc3[nH]2)c(=O)c1C1OC(=O)c2ccccc21 (stereo not drawn)	99*
O=C1Nc2cc(Cl)ccc2C1(O)C(F)(F)F (stereo not drawn)	-10
SMILES	mcGAS MS inh
O=C1c2c(O)ccc(O)c2C(=O)c2c(NCCNCCO)ccc(NCCNCCO)c21	83*!
CCOC(=O)c1nn(-c2ccccc2)c(=O)cc1NCc1ccccc1	-5
COc1ccc(O)c(C(C)NC(=O)c2cc(C)nn2C)c1 (stereo not drawn)	-11
CN1CCN(C2CCN(C(=O)c3ccccc3)CC2)CC1C(=O)O (stereo not drawn)	11
O=C(O)CCC12CC3CC(CC(C3)C1)C2	-11
CC1=C(c2ccccc2)[N+](=O)C2(CCCC2)N1[O-]	64*
C=CC(C)(O)CN1CCN(Cc2nc(C(=O)N3CCN(c4ccc(F)cc4)CC3)co2)CC1 (stereo not drawn)	-7
C=C(N/N=C1/NC(=O)CS1)c1ccccc1	-6
O=C(NC1CC1)C1CCN(C2CCN(Cc3cc4ccccc4[nH]3)CC2)CC1	-7
Cc1nc(Cl)cc(NC2CCN(C(=O)OC(C)C)CC2)n1	-12
CC(C)C(NS(=O)(=O)c1ccccc1)C(=O)N1CCN(c2cccc(Cl)c2)CC1 (stereo not drawn)	60*
COc1cc(-c2cccs2)cc2c1OCCN(CC(=O)Nc1cnn(C)c1)C2	-8
CN(Cc1cccc2cccnc12)C(=O)C1CCC(=O)N(CCN2CCOCC2)C1 (stereo not drawn)	-2
CC1CCC(=O)/C(=C/c2ccccc2)C1 (stereo not drawn)	-6
O=C(CCc1ncc(-c2ccc(F)cc2)o1)N1CCN(c2ccccc2)CC1	-2
CC(=O)NCc1ccc(C(O)=C(C#N)C(=O)c2cccc(C)c2C)cc1	-7
CC(C(=O)Nc1ccc(Cl)cn1)N(C)Cc1ccsc1 (stereo not drawn)	83*
COc1ccc(F)c(CN2CCCC3(CCN(C(=O)C4=CCCC4)C3)C2)c1 (stereo not drawn)	-3
COC(=O)c1cn([C@@H]2C[C@@H](C(=O)Nc3ccc4c(c3)COC4)N(Cc3cc(C)c(OC)cc3C)C2)nn1	5
Cc1ccc(OCC(O)Cn2nnc3ccccc3c2=O)cc1 (stereo not drawn)	-7
O=C(Nc1nnc(-c2cc3ccccc3o2)o1)c1ccc(Cl)s1	0
COc1cc(OC)cc(C(=O)NC(C)c2ccc(Cl)s2)c1 (stereo not drawn)	-6
N#Cc1cccc(NC(=O)N2CCN(c3ccc(C#N)cc3F)CC2)c1	-1
N#Cc1c(-c2ccco2)[nH]c(=S)[nH]c1=O	13
OCc1ccc(-c2nccn2CCCCc2ccccn2)o1	-6
Clc1ccc2c(-n3ccnc3)ccnc2c1	67*
CN1CCC(C(=O)NCC2CCCOC2)CC1=O (stereo not drawn)	-10
